Data: PubChem BioAssay (NCATS)
Results filed as inconclusive are left out. Values without a mark were called inactive. Active and inactive are the calls of the source. Calls follow the shape of the dose curve; as a rule, active = well fitted curve in the direction sought with a large enough effect; inconclusive = small, poorly fitted or top-dose-only effect, or another doubt; inactive = no such curve, though single readings can be large; an effect the other way counts as inactive or inconclusive. Where a SMILES comes first, the peptide text is derived from it.

tested on: not listed separately; test: Confirmatory screen NINDS Rhodamine qHTS for Zika virus inhibitors (AID 1347161); details: purified enzyme assay, Rhodamine110 substrate fluorescence, 15 min; series mostly up to 114 µM; activity change, negative = inhibition: at the top concentration; also: nearly all actives have a fitted effect of over 60% in size; also: potency is read from the fitted curve at half-maximal effect;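 as to activity change, negative = inhibition: purified Zika NS2B-NS3 protease with linked NS2B cofactor domain and Rhodamine110 peptide substrate; plate controls were no-inhibitor control for no effect and no-enzyme control for full effect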
Method in brief: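 Percent inhibition, normalized to uninhibited and enzyme-free controls, is fitted to a 4-parameter Hill equation. Fluorescence change comes from a 15-min cleavage of 1.5 microM bis-peptide Rhodamine110 substrate by 25 nM linked NS2B-NS3 at room temperature.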

SMILES	Potency	activity change, negative = inhibition
CC(C)CC(c1c(O)c(C=O)c(O)c(C=O)c1O)C1CCC(C)(O)C2CC(C(C)(C)O)CCC12C (stereo unspecified)	3.41 µM (active)	
CC1(C)CC[C@]2(C(=O)O)CC[C@]3(C)C(=CCC4[C@@]5(C)CC[C@H](O[C@@H]6O[C@H](C(=O)O)[C@@H](O)[C@H](O)[C@H]6O)C(C)(C)C5CC[C@]43C)C2C1 (stereo partly specified)	6.55 µM (active)	
CC1C(O)C(O)C2C(C(=O)OCCc3ccc(O)cc3)=COC(O[C@@H]3O[C@H](CO)[C@@H](O)[C@H](O)[C@H]3O)C12 (stereo partly specified)	15.2 µM (active)	
CSCC[C@H](NC(=O)[C@H](CO)NC(=O)[C@H](CCC(=O)O)NC(C)=O)C(=O)N[C@H](C=O)CC(=O)O (Ac-ESMD-aldehyde)		12.5% [at 22.2 µM]
CCc1nnc(NS(=O)(=O)c2ccc(NC(=S)NC(=O)/C=C/c3ccc(F)cc3)cc2)s1	2.78 µM (active)	

tested on: Zika virus NS2B-NS3 protease (linked construct); test: 384 well plate NINDS Rhodamine confirmatory qHTS for Zika virus inhibitors (AID 1347164); details: rhodamine-110 peptide substrate fluorescence; series mostly up to 100 µM; activity change, negative = inhibition: at the top concentration;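 also: fluorescence from protease cleavage of Ac-LKRR-rhodamine 110 substrate; potency is read from the fitted curve at half-maximal effect; nearly all actives have a fitted effect of over 65% in size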
Method in brief: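 Fluorescence at 485/538 nm was measured 25 minutes after adding 10 microM Ac-LKRR-Rd substrate, in the dark at room temperature. The protease (5, 30 or 60 nM final) had been preincubated ~15 minutes with compound; aprotinin as control.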

SMILES	Potency
CC(C)CC(c1c(O)c(C=O)c(O)c(C=O)c1O)C1CCC(C)(O)C2CC(C(C)(C)O)CCC12C (stereo unspecified)	15.8 µM (active)
CC1(C)CC[C@]2(C(=O)O)CC[C@]3(C)C(=CCC4[C@@]5(C)CC[C@H](O[C@@H]6O[C@H](C(=O)O)[C@@H](O)[C@H](O)[C@H]6O)C(C)(C)C5CC[C@]43C)C2C1 (stereo partly specified)	2.24 µM (active)
CC1C(O)C(O)C2C(C(=O)OCCc3ccc(O)cc3)=COC(O[C@@H]3O[C@H](CO)[C@@H](O)[C@H](O)[C@H]3O)C12 (stereo partly specified)	3.98 µM (active)

tested on: not listed separately; test: Vero cells viability qHTS for Zika virus inhibitors (AID 1347167); details: cytotoxicity counter-screen (Zika); series mostly up to 45.9 µM; activity change, negative = cytotoxicity: at the top concentration; also: % is scaled to controls: 0 for no effect and ±100 for the full control effect
Method in brief: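 Counter-screen for cytotoxicity of hits from NS2B-NS3 protease qHTS. Overnight-attached cells (2.5 x 10^5 cells/mL, DMEM/4% FBS) were dosed in titration, incubated 24 to 48 hours, then assayed by CellTiter Glo.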

SMILES	activity change, negative = cytotoxicity
CC(C)CC(c1c(O)c(C=O)c(O)c(C=O)c1O)C1CCC(C)(O)C2CC(C(C)(C)O)CCC12C (stereo unspecified)	-2.7% [at 26.9 µM]
CC1C(O)C(O)C2C(C(=O)OCCc3ccc(O)cc3)=COC(O[C@@H]3O[C@H](CO)[C@@H](O)[C@H](O)[C@H]3O)C12 (stereo partly specified)	-6.28% [at 26.9 µM]
CCc1nnc(NS(=O)(=O)c2ccc(NC(=S)NC(=O)/C=C/c3ccc(F)cc3)cc2)s1	-3.37%
